Experimental data published in the supplement of paper PMC10849652.
The full data set covers some 7,900 targets. This sample favours those with a hit. About 0.6% of all pairs of compound and target were hits. Values without a mark were called inactive.

How the values were obtained:
Test in all cases: log2 fold change, soluble protein after heating vs DMSO (PISA); higher = thermal stabilisation; K562 cells, 10 uM, 30 min; active = over 0.2 and 3.5 SD of the protein, either way, in both replicates (recomputed)
bafetinib = compound: Cc1ccc(NC(=O)c2ccc(CN3CC[C@H](N(C)C)C3)c(C(F)(F)F)c2)cc1Nc1nccc(-c2cncnc2)n1 [bafetinib]
Outline: (§1)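 For each measurement, 10 μM compound was applied for 30 min to K562 cells at 2×10^6 cells/mL. Aliquots were heated for 3 min across 48°C-58°C, pooled, and extracted in PBS with 0.5% NP-40 at 4°C; the supernatant after 21,000xg for 90 min was soluble protein. This was quantified by TMTpro 16plex LC-MS/MS with channel sums equalised, and thermal stability was reported relative to control samples from duplicates, on a log2 fold-change scale.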

[1] = compound: Cc1cccc(CC(=O)N2CCc3c2ccc(-c2cn(C)c4ncnc(N)c24)c3F)n1
Outline: as §1

nilotinib = compound: Cc1cn(-c2cc(NC(=O)c3ccc(C)c(Nc4nccc(-c5cccnc5)n4)c3)cc(C(F)(F)F)c2)cn1 [nilotinib]
Outline: as §1

[2] = compound: Cc1nc(Nc2n[nH]c3c2CN(C(=O)N[C@H](CN(C)C)c2ccccc2)C3(C)C)c2sccc2n1
Outline: as §1

dasatinib = compound: Cc1nc(Nc2ncc(C(=O)Nc3c(C)cccc3Cl)s2)cc(N2CCN(CCO)CC2)n1 [dasatinib]
Outline: as §1

[3] = compound: Cc1ncc(-c2ccnc(Nc3ccc(S(C)(=O)=O)cc3)n2)n1C(C)C
Outline: as §1

[4] = compound: Cn1cc(-c2ccc3c(c2)CCN3C(=O)Cc2cccc(C(F)(F)F)c2)c2c(N)ncnc21
Outline: as §1

[5] = compound: Cn1cc(-c2ccc3nnc(C(F)(F)c4ccc5ncccc5c4)n3n2)cn1
Outline: as §1

tipifarnib = compound: Cn1cncc1[C@@](N)(c1ccc(Cl)cc1)c1ccc2c(c1)c(-c1cccc(Cl)c1)cc(=O)n2C [tipifarnib]
Outline: as §1

mubritinib = compound: FC(F)(F)c1ccc(/C=C/c2nc(COc3ccc(CCCCn4ccnn4)cc3)co2)cc1 [mubritinib]
Outline: as §1

UniProt Q15796, sequence (Q15796 whole entry, looked up): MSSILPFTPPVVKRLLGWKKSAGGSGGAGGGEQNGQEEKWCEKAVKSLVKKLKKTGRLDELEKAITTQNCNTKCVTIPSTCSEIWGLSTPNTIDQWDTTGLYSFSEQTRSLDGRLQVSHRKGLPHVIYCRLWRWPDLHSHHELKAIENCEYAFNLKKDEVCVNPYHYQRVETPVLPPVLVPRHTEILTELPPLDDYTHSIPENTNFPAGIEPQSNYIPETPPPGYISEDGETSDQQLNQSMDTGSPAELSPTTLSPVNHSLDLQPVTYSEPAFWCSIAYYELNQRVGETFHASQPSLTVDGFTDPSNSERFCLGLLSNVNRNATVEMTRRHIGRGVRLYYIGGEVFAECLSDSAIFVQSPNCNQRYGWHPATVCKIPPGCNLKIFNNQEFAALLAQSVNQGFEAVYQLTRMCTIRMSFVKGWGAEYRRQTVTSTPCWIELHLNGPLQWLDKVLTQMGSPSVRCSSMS
UniProt O60271, sequence (O60271 whole entry, looked up): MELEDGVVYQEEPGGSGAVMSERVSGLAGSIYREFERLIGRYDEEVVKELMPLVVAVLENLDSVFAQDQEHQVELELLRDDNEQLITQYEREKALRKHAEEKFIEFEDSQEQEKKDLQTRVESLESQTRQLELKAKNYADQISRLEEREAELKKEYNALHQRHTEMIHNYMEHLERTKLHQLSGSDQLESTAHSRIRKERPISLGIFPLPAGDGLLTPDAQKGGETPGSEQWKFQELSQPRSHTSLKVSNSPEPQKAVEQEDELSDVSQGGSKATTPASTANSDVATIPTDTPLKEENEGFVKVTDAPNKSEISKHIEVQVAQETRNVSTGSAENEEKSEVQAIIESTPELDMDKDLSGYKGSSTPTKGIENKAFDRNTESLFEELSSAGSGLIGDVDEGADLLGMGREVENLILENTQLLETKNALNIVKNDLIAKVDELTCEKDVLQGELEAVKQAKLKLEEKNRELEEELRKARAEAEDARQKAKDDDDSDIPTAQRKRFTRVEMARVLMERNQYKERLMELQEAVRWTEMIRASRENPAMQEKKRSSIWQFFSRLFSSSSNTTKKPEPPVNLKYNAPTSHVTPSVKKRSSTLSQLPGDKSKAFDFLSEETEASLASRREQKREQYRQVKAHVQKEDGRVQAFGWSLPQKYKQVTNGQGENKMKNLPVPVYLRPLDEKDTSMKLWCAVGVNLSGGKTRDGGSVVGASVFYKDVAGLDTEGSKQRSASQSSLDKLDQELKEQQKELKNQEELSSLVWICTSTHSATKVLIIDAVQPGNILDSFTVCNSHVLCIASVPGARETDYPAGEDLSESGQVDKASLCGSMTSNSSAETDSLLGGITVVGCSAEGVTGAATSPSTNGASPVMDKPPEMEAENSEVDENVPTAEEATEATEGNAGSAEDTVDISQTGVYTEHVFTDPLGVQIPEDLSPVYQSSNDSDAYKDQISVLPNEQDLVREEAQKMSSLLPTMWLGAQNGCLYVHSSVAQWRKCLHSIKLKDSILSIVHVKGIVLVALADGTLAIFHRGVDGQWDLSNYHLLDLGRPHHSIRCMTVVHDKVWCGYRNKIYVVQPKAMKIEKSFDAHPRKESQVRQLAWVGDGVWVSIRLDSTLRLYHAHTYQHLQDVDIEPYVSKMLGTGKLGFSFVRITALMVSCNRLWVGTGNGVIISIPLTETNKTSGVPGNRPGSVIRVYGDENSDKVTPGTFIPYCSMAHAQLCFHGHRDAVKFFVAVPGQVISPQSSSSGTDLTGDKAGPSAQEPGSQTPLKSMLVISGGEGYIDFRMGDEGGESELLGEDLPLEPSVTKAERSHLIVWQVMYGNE
UniProt A6NHR9, sequence (A6NHR9 whole entry, looked up): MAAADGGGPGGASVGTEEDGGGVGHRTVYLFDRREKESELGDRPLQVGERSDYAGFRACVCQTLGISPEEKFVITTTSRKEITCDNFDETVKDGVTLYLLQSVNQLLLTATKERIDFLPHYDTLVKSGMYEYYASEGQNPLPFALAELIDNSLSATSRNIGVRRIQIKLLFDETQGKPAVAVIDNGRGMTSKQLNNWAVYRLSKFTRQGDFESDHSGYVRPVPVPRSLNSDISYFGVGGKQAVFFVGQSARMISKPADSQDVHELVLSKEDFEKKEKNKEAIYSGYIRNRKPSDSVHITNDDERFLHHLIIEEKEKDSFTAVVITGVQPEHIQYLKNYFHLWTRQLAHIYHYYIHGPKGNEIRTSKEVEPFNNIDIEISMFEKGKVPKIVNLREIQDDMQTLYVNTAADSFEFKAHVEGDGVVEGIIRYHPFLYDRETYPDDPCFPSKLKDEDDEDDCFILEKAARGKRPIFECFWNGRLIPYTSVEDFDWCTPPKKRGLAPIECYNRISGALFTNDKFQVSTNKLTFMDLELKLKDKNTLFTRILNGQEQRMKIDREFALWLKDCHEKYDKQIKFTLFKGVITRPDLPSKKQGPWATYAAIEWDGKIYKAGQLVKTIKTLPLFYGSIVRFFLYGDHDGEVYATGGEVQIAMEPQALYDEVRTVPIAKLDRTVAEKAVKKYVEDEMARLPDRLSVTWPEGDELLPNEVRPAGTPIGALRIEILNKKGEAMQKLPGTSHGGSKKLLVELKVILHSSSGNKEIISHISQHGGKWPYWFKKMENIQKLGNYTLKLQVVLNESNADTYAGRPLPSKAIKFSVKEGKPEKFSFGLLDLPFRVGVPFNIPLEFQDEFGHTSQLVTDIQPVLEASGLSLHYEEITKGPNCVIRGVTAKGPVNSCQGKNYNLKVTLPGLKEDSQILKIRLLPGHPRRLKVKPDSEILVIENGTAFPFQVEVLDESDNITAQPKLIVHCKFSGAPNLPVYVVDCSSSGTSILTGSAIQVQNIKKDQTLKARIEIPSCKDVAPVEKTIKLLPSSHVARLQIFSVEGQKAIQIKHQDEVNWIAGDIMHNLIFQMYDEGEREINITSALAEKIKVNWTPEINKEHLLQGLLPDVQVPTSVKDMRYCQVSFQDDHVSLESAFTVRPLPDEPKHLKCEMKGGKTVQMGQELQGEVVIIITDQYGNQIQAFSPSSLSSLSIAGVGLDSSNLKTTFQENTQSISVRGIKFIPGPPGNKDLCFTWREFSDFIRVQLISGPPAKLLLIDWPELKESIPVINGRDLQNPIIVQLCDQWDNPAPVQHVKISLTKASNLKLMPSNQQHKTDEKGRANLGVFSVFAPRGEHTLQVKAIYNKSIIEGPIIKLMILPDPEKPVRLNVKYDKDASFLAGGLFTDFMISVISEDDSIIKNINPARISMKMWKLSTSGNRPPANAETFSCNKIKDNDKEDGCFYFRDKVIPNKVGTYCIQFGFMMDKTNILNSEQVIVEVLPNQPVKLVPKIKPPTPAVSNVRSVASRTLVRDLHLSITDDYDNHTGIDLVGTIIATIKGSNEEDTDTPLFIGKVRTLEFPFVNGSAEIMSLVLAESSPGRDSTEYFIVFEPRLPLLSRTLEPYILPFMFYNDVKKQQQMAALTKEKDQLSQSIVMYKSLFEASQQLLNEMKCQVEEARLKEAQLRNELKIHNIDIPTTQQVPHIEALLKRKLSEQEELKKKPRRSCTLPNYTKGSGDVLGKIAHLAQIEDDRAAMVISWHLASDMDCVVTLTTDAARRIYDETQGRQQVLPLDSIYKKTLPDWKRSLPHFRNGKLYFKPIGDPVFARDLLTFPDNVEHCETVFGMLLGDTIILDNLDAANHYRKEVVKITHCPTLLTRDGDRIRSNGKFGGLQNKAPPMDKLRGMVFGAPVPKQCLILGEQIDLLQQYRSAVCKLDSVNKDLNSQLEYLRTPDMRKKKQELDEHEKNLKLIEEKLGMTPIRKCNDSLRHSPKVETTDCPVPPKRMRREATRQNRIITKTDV
UniProt Q6XR72, sequence (Q6XR72 whole entry, looked up): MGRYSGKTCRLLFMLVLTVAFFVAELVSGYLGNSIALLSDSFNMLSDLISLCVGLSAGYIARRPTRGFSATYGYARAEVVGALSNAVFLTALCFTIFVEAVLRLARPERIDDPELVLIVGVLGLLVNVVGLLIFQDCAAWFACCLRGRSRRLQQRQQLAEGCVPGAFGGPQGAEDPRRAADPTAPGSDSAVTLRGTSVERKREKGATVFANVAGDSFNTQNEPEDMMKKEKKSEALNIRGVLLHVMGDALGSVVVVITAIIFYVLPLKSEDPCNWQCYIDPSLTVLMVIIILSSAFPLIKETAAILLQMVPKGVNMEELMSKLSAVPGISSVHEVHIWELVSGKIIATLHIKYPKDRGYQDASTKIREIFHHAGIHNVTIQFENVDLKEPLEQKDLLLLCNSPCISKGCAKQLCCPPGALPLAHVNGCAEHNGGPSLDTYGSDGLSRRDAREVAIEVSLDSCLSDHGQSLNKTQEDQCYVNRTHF
UniProt Q8IWZ8, sequence (Q8IWZ8 whole entry, looked up): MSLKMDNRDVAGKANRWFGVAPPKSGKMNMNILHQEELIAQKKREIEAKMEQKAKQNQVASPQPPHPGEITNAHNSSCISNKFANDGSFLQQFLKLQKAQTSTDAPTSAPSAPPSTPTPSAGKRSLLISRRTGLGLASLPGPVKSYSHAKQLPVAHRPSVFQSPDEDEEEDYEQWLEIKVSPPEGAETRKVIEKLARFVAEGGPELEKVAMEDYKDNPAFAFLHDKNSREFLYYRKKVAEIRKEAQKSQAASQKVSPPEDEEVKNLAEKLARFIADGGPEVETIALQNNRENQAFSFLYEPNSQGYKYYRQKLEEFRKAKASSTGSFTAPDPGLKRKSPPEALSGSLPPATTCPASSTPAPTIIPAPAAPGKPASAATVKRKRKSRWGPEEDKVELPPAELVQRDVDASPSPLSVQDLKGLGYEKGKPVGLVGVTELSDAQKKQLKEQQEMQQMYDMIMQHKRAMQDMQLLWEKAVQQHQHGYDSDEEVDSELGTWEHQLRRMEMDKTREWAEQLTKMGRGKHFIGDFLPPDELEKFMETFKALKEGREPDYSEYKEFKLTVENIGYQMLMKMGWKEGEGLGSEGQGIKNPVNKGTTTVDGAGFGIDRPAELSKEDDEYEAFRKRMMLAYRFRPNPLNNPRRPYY
UniProt P62318, sequence (P62318 whole entry, looked up): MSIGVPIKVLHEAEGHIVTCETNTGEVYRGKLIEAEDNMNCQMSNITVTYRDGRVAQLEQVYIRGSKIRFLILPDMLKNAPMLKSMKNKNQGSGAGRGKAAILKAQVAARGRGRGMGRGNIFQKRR

Target	log2 fold change (bafetinib)	log2 fold change [1]	log2 fold change (nilotinib)	log2 fold change [2]	log2 fold change (dasatinib)	log2 fold change [3]	log2 fold change [4]	log2 fold change [5]	log2 fold change (tipifarnib)	log2 fold change (mubritinib)
SLC30A10 (UniProt Q6XR72)	-0.019	-0.148	0.029	-0.061	0.016	0.043	0.078	-0.026	0.067	-0.007
SLIRP (UniProt Q9GZT3)	-0.156	-0.099	0.118	-0.027	-0.134	-0.073	0.131	0.075	0.031	-0.044
SLC27A4 (UniProt Q6P1M0)	-0.026	0.022	-0.098	-0.101	-0.113	0.011	0.003	0.009	0.124	0.598 (active)
SPPL2B (UniProt Q8TCT7)	-0.087	0.066	-0.016	-0.006	-0.066	0.009	0.116	-0.118	0.036	-0.008
SMARCE1 (UniProt Q969G3)	-0.181	0.041	-0.191	0.16	-0.07	-0.055	-0.056	-0.09	-0.082	-0.274
SRFBP1 (UniProt Q8NEF9)	0.075	-0.014	0.303	-0.031	0.095	-0.066	-0.163	-0.044	0.177	-0.129
SMCHD1 (UniProt A6NHR9)	0.306	0	0.037	-0.011	-0.319	-0.044	-0.061	-0.084	-0.003	-0.136
SPECC1 (UniProt Q5M775)	-0.102	-0.1	-0.108	-0.133	-0.067	0.063	-0.035	0.089	0.028	0.044
SLC25A39 (UniProt Q9BZJ4)	-0.182	-0.397	-0.136	-0.119	-0.035	0.035	0.081	0.092	0.009	0.104
SPAG9 (UniProt O60271)	-0.056	-0.014	-0.039	-0.074	-0.076	0.015	-0.018	0.012	-0.005	0.054
SOAT1 (UniProt P35610)	0.085	0.011	0.566 (active)	-0.001	0.257	-0.021	0.031	-0.058	0.039	0.096
STK17B (UniProt O94768)	0.024									
SMAD2 (UniProt Q15796)	-0.019	-0.037	-0.085	-0.123	-0.13	-0.14	0.023	0.057	0.012	0.022
SPTBN1 (UniProt Q01082)	0.064	-0.017	-0.01	-0.145	-0.043	0.054	-0.009	-0.007	-0.045	-0.075
SRP68 (UniProt Q9UHB9)	0.043	0.054	-0.118	-0.063	-0.098	0.055	-0.026	-0.08	-0.119	0.012
SQSTM1 (UniProt Q13501)	-0.138	0.056	0.042	-0.227	-0.006	0.172	0.001	0.022	0.186	0.034
TFRC (UniProt P02786)	-0.277 (active)	-0.038	-0.005	-0.043	0.009	-0.018	0.012	0.027	-0.004	0.052
SRSF3 (UniProt P84103)	0.126	-0.028	0.075	-0.544 (active)	0.173	0.082	-0.199	-0.154	0.134	-0.097
SMARCA5 (UniProt O60264)	-0.052	0.001	-0.019	-0.152	-0.052	0.002	-0.088	-0.112	-0.022	0.184
TAX1BP1 (UniProt Q86VP1)	0.011	-0.095	-0.086	0.011	-0.024	0.047	-0.068	0.027	0.092	0.045
SPG21 (UniProt Q9NZD8)	0.158	-0.129	-0.173	-0.06	-0.087	0.171	0.022	0.027	-0.115	-0.042
SP3 (UniProt Q02447)	0.022	-0.018	-0.01	0.093	0	-0.042	-0.044	0.103	-0.041	-0.045
SUGP1 (UniProt Q8IWZ8)	-0.033	0.012	-0.019	-0.058	-0.139	-0.043	0.08	-0.012	-0.007	0.063
SRP72 (UniProt O76094)	0.05	0.048	-0.117	-0.03	-0.186	0.108	-0.052	-0.052	-0.148	-0.036
STK38 (UniProt Q15208)	0.054	0	-0.105	-0.343 (active)	-0.136	0.009	0.035	0.008	-0.079	-0.083
SPG11 (UniProt Q96JI7)	-0.493	-0.584	-0.015	0.117	0.065	-0.006	-0.051	0.146	0.258	-0.009
SSR3 isoform 2 (UniProt Q9UNL2)	-0.064	0.034	-0.006	0.029	0.006	-0.047	0.107	-0.167	0.084	0.049
SNRPD3 (UniProt P62318)	0.013	-0.077	0.034	0.077	0.08	0.107	-0.097	-0.06	0.024	0.011
STX7 (UniProt O15400)	-0.06	-0.135	0.009	0.013	0.03	-0.017	-0.007	0.029	0.025	0.007
SRSF11 (UniProt Q05519)	0.071	0.105	-0.024	-1.01 (active)	-0.034	-0.001	-0.078	0.015	-0.029	-0.01
